Here are results for 14 molecules from article PMC12136788.

The full ranking holds about 5,800 sequences; the median of “enrichment r” is about 0.68, and the highest 2% start at about 11. A selection follows.

Sequences and labels used below:
T1: UNK ZnF1-6 (called full-length) (human, UniProt Q9C0B0 30-357)
T1 sequence: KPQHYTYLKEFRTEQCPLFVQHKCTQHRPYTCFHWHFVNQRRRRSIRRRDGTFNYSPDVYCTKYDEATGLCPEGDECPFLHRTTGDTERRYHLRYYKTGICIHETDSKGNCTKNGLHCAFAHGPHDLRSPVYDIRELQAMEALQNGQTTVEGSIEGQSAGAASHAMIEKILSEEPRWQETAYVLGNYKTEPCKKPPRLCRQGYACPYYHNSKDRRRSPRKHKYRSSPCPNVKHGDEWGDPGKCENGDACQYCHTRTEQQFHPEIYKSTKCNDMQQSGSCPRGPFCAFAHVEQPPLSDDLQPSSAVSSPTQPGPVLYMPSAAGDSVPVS

B1: chr10:22535117:22535218:-|3pUTR|ENSG00000150867|unk|FALSE|unique (ssRNA)
RNA: GGGAGUUCUACAGUCCGACGAUCAAGGUACACAUACAUUAUUUGAGUAACUGUUUCCUUGGGGGCCAAUCUGUGUAUGCUUUUAGAAGUUUACAGAAUGCUUUUAUUUUUGUCUAUAACAAACAGUCUGUCAUUUAUUUCUGUCAACAGAGGAUUGAGCAUCA
B2: chr9:76611375:76614569:-|three_prime_utr|ENSG00000106772|control|control|control (ssRNA)
RNA: GGGAGUUCUACAGUCCGACGAUCAUGUUACCUUUUUCCACUUUGCACUACCUGGUGCCAUUCUAAAUUUCUAAGGGGAAAAAUAGAAAGUUUGUUUACUCUUAAGAUAUUUUAUGAAAUUGUGUGUACUUUCCUAUUUUGCCACAACAGAGGAUUGAGCAUCA
B3: chr12:131960804:131960905:+|CDS|ENSG00000183495|unk|total|mutant (ssRNA)
RNA: GGGAGUUCUACAGUCCGACGAUCCCCUCAGCAAGCCCGUCGGCACCCCAGUCUCCCAGUUAUCAAAUACAGCAGCUGAUGAACCGGAGCCCUGCAACCGGGCAGAACGUGAACAUCACCCUGCAGAGCGUGGGCCCUGUCGUCCAACAGAGGAUUGAGCAUCA
B4: chr1:154944474:154944574:-|3pUTR|ENSG00000163346|msi1_unk|FALSE|overlapping (ssRNA)
RNA: GGGAGUUCUACAGUCCGACGAUCUCGAGGCCCAGCACGAGGACUUACCCUGGGGUUUUGUUAGGUUUGGAAGCAGCUGUCCCUAGGGGGUGAAGUCCCCCCCCUUUUUUUUUUUACCCCUGCUUCUCCCACGGCUUCACCUCCCAACAGAGGAUUGAGCAUCA
B5: chr7:32869766:32869881:-|CDS|ENSG00000170852|unk|FALSE|bound_elsewhere (ssRNA)
RNA: GGGAGUUCUACAGUCCGACGAUCAUGUACUGUUAUUUUCCAAGGUCUGACUCAUGGGUAGAAAUGGCCAUGAGACAGACUAGUAGGUCCUUUGCUUCAGCUGCAGCUUUUGGUGAUAAAAUUUUCUAUAUUGGAGGGUUGCAUCAACAGAGGAUUGAGCAUCA
B6: chr2:42682433:42682535:+|CDS|ENSG00000057935|unk|FALSE|unique (ssRNA)
RNA: GGGAGUUCUACAGUCCGACGAUCUCACGCUAUGGAUACAUUGUAUAGACACAGCUAUGAUUUGAGCAGUGCCAUUAGUGUCUUAGUACCACUCGGAGGACCUGUUUUAUGCAGAGAUGAAAUGGAGGAAUGGUCAGCCUCUGACAACAGAGGAUUGAGCAUCA
B7: chr1:64832709:64832810:+|3pUTR|ENSG00000162437|msi1|total|mutant (ssRNA)
RNA: GGGAGUUCUACAGUCCGACGAUCACAGCCCGAAAGUUUAAGGUAAUUUCUAAGUAUACUACCUAUAAGUAACUGAUAAGAAUCCGGCAUCAUUCAGUGAUACCGCAGAUGACUAAUGGGUUUUUCAGGCCCUGCACUUCUCUUCAACAGAGGAUUGAGCAUCA
B8: chr7:16784014:16784129:+|3pUTR|ENSG00000106537|msi1_unk|total|mutant (ssRNA)
RNA: GGGAGUUCUACAGUCCGACGAUCGAUAAUUUACUUGCCGUCUUUUAUGAUUACACCAAUGUAUUCCCGAAACCGUUAUGUCUCCGGAAAUUGUGGUUUAAUUUUUGACUUUUACAGGUAAGUGCAAAGGAGAAGUGGUUUCAUCAACAGAGGAUUGAGCAUCA
B9: chr8:79641408:79641533:+|CDS|ENSG00000104435|unk|total|mutant (ssRNA)
RNA: GGGAGUUCUACAGUCCGACGAUCCCAGGCUUUUGAGCUGAUCUUGAAGCCACCAUCUCCUAUCUCAGAAGCCCCACGAACUUCCGCUUCUCCAAAGAAGAAAGACCUGUCCCUGGAGGAGAUCCAGAAGAAACUGGAGGCUGCCAACAGAGGAUUGAGCAUCA
B10: ENSG00000107863:be:win_6101|3pUTR|ENSG00000107863|bound_else_gene|NA|bound_elsewhere_windowed (ssRNA)
RNA: GGGAGUUCUACAGUCCGACGAUCGCAAGGUAUUUGUUGCAACUUACUACAUAGCAUAUACCCAAAAUCACUGAAGAAAAUCGCUGGCAUCAGUGUGCAGCAAAUUUGUUCUUUUGGUUUCAUCACUAACAAAAGUGCCUCAUCCAACAGAGGAUUGAGCAUCA
B11: chr14:102081487:102081564:-|3pUTR|ENSG00000080824|msi1_unk|FALSE|overlapping (ssRNA)
RNA: GGGAGUUCUACAGUCCGACGAUCGAAGAUAAGAUUUCUGUCUACUAAGUGAUGCUGUGAUACCUUAGGCACUAAAGCAGAGCUAGUAAUGCUUUUUGAGUUUCAUGUUGGUUUAUUUUCACAGAUUGGGGUAACGUGCACUGUCAACAGAGGAUUGAGCAUCA
B12: chr14:54957033:54957204:-|CDS|ENSG00000198554|control|control|control (ssRNA)
RNA: GGGAGUUCUACAGUCCGACGAUCGCACGUUCAACUAAUAUUUUAGACAAUAUGGGCAAAUCAUCCAAGAAAUCCACUGCACUUAGUCGAACUACAAAUAAUGAAAAGUCUCCCAUUAUAAAGCCUCUGAUUCCAAAGCCGAAGCAACAGAGGAUUGAGCAUCA
B13: chrX:55006554:55006655:+|CDS|ENSG00000169188|unk|FALSE|unique (ssRNA)
RNA: GGGAGUUCUACAGUCCGACGAUCAGGGCGCAAGUGGAUGGACAGCUUGCUCAGUAACUUGGGGUGCCAGUCUGCCUCUCAUGUAGGGCCCUUCAUCGAUAGCUACCGCUGCUUCCAACCAAAGCAGGAGGGGGCCUUCACCUGCAACAGAGGAUUGAGCAUCA
B14: chrX:112630647:112631419:-|three_prime_utr|ENSG00000182508|control|control|control (ssRNA)
RNA: GGGAGUUCUACAGUCCGACGAUCAGAAGAUUGGAGAGGGUGGGAAAGGGGAGGAGGGAGCCCUGAAAAGAGGUACUAAGGAUUAGGCCAUUUGUCAUCUGACUGUCAUUAGCAUAGCCUAGUGUUUGCAUGCUUUUUAAACUACAACAGAGGAUUGAGCAUCA

This experiment addresses T1, UNK ZnF1-6 (called full-length). The experiment can be described thus: nsRBNS (natural sequence RNA bind-n-seq); RBNS binding buffer (assumed for nsRBNS): 25 mM Tris pH 7.5, 150 mM KCl, 3 mM MgCl2, 0.01% Triton X-100, 500 ug/ml BSA, 20 U/ml SUPERase-In, 4 C; UNK is unkempt and MSI1 is Musashi-1; names of the RNAs are library labels; protein concentration not given here; high values mean tight binding.
B1 displayed a binding signal of 0.472 enrichment R.

Consider B2, for which the binding signal was 0.818 enrichment R.

The molecule B3 showed a binding signal of 1.09 enrichment R.

For the molecule B4, the binding signal was 1.37 enrichment R.

In turn, B5 displayed a binding signal of 0.714 enrichment R.

Turning to B6, the binding signal came to 0.747 enrichment R.

In the case of B7, the binding signal amounted to 0.244 enrichment R.

With B8, the binding signal stood at 0.435 enrichment R.

Take B9: the binding signal is 0.67 enrichment R.

Turning to B10, the binding signal was 0.567 enrichment R.

B11: the binding signal stood at 0.375 enrichment R.

In the case of B12, the binding signal is 1.02 enrichment R.

B13 had a binding signal of 0.87 enrichment R.

As to B14, the binding signal came to 1.14 enrichment R.
